# In PubChem BioAssay:
# Active and inactive are the calls of the source.
# What was measured:
# [1] = tested on: Human papillomavirus type 1a protein E7 (residues 44-93); experiment: small molecules binding HPV E7 44-93 – biochemical, small-molecule microarray, residues 44-93, 635 nm fluorescence, primary screen (AID 1108); conditions: fluorescence 635 nm, higher = more signal;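 also: E7 fragment applied at 1 µg/mL in TBST for 1 h at 4 C; score combines spot fluorescence with its signal to noise ratio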
# [2] = hepatitis C replication reporter changes, two-sided – Huh7 cells, luciferase reporter, HCV replication inhibitor project, primary screen (AID 1109); conditions: Huh7 HCV replicon luciferase reporter, 48 h; higher = more signal;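 also: huh7 hepatoma cells harbouring a luciferase neomycin HCV replicon reporter; luciferase luminescence as measure of HCV replicon replication; test concentration not given here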
# [3] = target: Left-right determination factor 2 (Homo sapiens) (UniProt O00292); experiment: small molecules binding LEFTY2 protein – biochemical, small-molecule microarray, 635 nm fluorescence scan, primary screen (AID 1110); conditions: higher = more signal
# Sequence of Left-right determination factor 2 (Homo sapiens) (O00292 whole entry, looked up): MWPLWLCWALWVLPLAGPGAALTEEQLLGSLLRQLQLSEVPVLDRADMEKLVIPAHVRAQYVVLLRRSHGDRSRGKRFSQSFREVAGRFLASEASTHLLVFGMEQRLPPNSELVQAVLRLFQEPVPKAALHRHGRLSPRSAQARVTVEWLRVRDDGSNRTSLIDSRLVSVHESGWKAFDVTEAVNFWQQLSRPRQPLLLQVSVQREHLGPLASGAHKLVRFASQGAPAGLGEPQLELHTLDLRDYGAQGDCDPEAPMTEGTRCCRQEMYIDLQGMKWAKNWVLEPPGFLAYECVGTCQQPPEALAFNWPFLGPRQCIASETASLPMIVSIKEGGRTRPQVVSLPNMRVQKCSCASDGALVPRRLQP
# [4] = target: Calmodulin-1 (Homo sapiens) (UniProt P0DP23); experiment: small molecules binding calmodulin-1 with EGTA – biochemical, small-molecule microarray, Cy5-labelled CALM1, profiling panel (AID 1111); conditions: Cy5-CALM1 binding fluorescence, higher = more signal;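 also: labelled calmodulin applied in Tris saline Tween buffer holding calcium plus EGTA and DTT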
# [5] = target: Calmodulin-1 (Homo sapiens) (UniProt P0DP23); experiment: small molecules binding Ca-loaded calmodulin-1 – biochemical, small-molecule microarray, Cy5-labelled CALM1, plus calcium, artefact control for SMM control-protein annotation, profiling panel (AID 1112); conditions: Cy5-CALM1 binding fluorescence, higher = more signal;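 also: score merges spot fluorescence with signal to noise from triplicate slides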
# [6] = probe aWnt5a binding to arrayed compounds – biochemical, biotinylated probe, 635/667 nm fluorescence, primary screen (AID 1113); conditions: small-molecule microarray, higher = more signal;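 also: score merges 667 nm fluorescence intensity with signal-to-noise per printed feature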
# [7] = probe aShh binding to arrayed compounds – biochemical, biotinylated probe, 635/667 nm fluorescence, primary screen (AID 1114); conditions: small-molecule microarray, higher = more signal;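 also: probe is biotin-labelled aShh protein from a stem cell growth factor screen; measures binding of labelled protein to compounds printed on the slide; score merges feature fluorescence at 667 nm with signal-to-noise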
# [8] = probe aNog binding to arrayed compounds – biochemical, biotinylated probe, 635/667 nm fluorescence, primary screen (AID 1115); conditions: small-molecule microarray, higher = more signal;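 also: probe is biotinylated aNog protein used at 0.15 µg/mL for 1 h at 4 C; z-score combines 667 nm fluorescence of each spot with its signal to noise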
# [9] = target: Torsin-1A-interacting protein 1 (Homo sapiens) (UniProt Q5JTV8); experiment: compound microarray binding of lysate hLAP1 – cell lysate, small-molecule microarray, COS7 lysate, 635/667 nm fluorescence, primary screen (AID 1116); conditions: 635 nm fluorescence, higher = more signal
# Sequence of Torsin-1A-interacting protein 1 (Homo sapiens) (Q5JTV8 whole entry, looked up): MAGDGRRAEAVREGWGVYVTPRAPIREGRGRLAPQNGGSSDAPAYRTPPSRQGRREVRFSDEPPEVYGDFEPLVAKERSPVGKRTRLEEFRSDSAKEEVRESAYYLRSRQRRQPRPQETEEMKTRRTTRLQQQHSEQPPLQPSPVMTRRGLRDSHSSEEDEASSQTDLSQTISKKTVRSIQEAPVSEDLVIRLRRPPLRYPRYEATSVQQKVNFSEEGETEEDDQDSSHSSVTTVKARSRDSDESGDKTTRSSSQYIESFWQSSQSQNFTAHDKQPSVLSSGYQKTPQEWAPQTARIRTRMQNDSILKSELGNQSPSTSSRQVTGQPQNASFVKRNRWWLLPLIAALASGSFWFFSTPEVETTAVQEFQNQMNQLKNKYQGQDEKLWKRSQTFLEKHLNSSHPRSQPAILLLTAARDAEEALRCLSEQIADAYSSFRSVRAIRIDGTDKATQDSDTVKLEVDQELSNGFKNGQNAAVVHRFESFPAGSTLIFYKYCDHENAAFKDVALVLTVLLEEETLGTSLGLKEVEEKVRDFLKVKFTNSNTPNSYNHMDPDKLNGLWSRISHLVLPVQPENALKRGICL
# [10] = target: Alpha-bungarotoxin (Bungarus multicinctus) (UniProt P60615); experiment: compounds binding labelled alpha-BTX control protein – biochemical, small-molecule microarray, Alexa647 label, 635/667 nm fluorescence, artefact control for SMM control protein annotation, profiling panel (AID 1117); conditions: alpha-BTX-A647 binding fluorescence, higher = more signal
# Sequence of Alpha-bungarotoxin (Bungarus multicinctus) (P60615 whole entry, looked up): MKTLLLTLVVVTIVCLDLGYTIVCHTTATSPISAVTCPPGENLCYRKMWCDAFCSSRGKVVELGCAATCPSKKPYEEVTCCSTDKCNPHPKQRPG
# Albumin (Bos taurus) = Albumin (Bos taurus) (UniProt P02769); experiment: compounds binding labelled BSA control protein – biochemical, small-molecule microarray, Alexa647 label, 635/667 nm fluorescence, artefact control for SMM control protein annotation, profiling panel (AID 1118); conditions: BSA-A647 binding, fluorescence 635 nm, higher = more signal;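 also: score merges 667 nm emission intensity and signal-to-noise per printed compound spot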
# Sequence of Albumin (Bos taurus) (P02769 whole entry, looked up): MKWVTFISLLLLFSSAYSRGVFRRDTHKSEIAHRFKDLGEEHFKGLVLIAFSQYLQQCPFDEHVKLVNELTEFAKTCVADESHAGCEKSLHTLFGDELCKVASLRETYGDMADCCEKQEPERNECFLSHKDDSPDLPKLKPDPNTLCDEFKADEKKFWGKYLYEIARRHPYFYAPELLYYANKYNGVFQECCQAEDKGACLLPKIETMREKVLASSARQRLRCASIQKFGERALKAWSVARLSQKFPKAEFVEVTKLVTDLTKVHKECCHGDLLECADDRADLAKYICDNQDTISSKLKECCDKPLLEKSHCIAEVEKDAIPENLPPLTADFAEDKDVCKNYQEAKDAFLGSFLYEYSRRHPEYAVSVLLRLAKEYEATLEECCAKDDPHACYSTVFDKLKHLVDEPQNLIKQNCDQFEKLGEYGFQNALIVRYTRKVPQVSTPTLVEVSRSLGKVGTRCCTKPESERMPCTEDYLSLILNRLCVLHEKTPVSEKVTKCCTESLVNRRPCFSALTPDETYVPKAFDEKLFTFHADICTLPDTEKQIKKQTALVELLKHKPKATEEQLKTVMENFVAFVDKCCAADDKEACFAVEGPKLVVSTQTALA
# [11] = probe aXIP binding to arrayed compounds – biochemical, NeuroSMM set, 635/667 nm fluorescence, primary screen (AID 1119); conditions: small-molecule microarray, higher = more signal, called active from +8 up or from −8 down;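 also: probe is the protein aXip251-270 applied at 1 µg/mL to compound-printed slides; binding of probe to printed compounds measured as 667 nm fluorescence plus signal to noise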
# [12] = probe aNOTCH3 binding on compound microarray – biochemical, small-molecule microarray, 635/667 nm fluorescence, primary screen (AID 1120); conditions: higher = more signal;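 also: probe is a biotin-tagged antibody raised against NOTCH3 rather than NOTCH3 protein; score merges spot fluorescence near 667 nm with spot signal to noise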
# [13] = probe aNOTCH2 binding on compound microarray – biochemical, small-molecule microarray, 635/667 nm fluorescence, primary screen (AID 1121); conditions: higher = more signal;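 also: score merges feature fluorescence read at 667 nm with its signal to noise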
# [14] = target: Carbonic anhydrase 2 (Homo sapiens) (UniProt P00918); experiment: compounds binding carbonic anhydrase 2 – biochemical, small-molecule microarray, Alexa647-labelled CAII, profiling panel (AID 1122); conditions: CAII-A647 binding fluorescence, higher = more signal
# [15] = COS7 lysate on small-molecule microarray, probe aHis, 635 nm (AID 1123); conditions: COS7 cell lysate, fluorescence, higher = more signal;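 also: z-score combines 667nm fluorescence intensity with signal-to-noise per printed compound spot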
# [16] = probe aLAP1 signal on lysate-treated microarray – cell lysate, small-molecule microarray, COS7 lysate, primary screen (AID 1124); conditions: probe aLAP1, fluorescence, higher = more signal;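 also: lysate comes from COS7 cells expressing LAP1 and is applied at 0.3 µg/mL; score merges spot fluorescence near 667 nm with signal-to-noise over triplicate slides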
# Sam68 (KHDRBS1) = experiment: compounds binding KHDRBS1 protein – biochemical, small-molecule microarray, 635 nm fluorescence, primary screen (AID 1125); conditions: higher = more signal;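 also: score merges 667 nm channel intensity with signal to noise over triplicate slides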
# [17] = tested on: Chordin-like protein 2 (CHRDL2); experiment: compounds binding chordin-like 2 – biochemical, small-molecule microarray, 635 nm fluorescence, primary screen (AID 1126); conditions: fluorescence 635 nm, higher = more signal;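 also: printed compound slides probed with Chrdl2 protein at 4 µg/mL for 1 h at 4 C; score merges 667 nm emission intensity with signal to noise over three replicate slides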
# [18] = target: Concanavalin-A (Canavalia ensiformis) (UniProt P02866); experiment: compounds binding concanavalin A lectin – biochemical, small-molecule microarray, Alexa647 label, 635 nm, artefact control for SMM control protein annotation, primary screen (AID 1127); conditions: ConA-A647 binding fluorescence, higher = more signal;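 also: z combines 667 nm emission intensity with signal-to-noise across three replicate slides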
# Sequence of Concanavalin-A (Canavalia ensiformis) (P02866 whole entry, looked up): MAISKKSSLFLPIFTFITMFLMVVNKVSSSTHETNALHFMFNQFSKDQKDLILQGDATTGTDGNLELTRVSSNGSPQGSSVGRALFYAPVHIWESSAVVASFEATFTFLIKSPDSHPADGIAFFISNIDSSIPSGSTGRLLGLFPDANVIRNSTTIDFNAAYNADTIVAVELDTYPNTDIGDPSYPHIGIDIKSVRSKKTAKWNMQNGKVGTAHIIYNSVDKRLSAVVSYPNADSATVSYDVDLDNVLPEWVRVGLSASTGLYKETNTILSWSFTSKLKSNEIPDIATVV
Compound,composite z-score [1],z-score [2],composite z-score [3],composite z-score [4],composite z-score [5],composite z-score [6],composite z-score [7],composite z-score [8],composite z-score [9],composite z-score [10],composite z-score (Albumin (Bos taurus)),composite Z-score [11],composite z-score [12],composite z-score [13],composite z-score [14],composite z-score [15],composite z-score [16],composite z-score (Sam68 (KHDRBS1)),composite z-score [17],composite z-score [18]
CC(C)C[C@@H]1NC(=O)[C@@H]2C[C@H](C(=O)NCCCCCCN)[C@H](c3cccc(OCCO)c3)N2C1=O,1.46,-0.125,0.281,0.861,-0.0534,-0.0461,-0.349,-0.346,1.13,1.67,0.586,0.799 (inactive),0.16,-0.0859,0.659,2.22,0.636,1.31,0.668,1.03
NCCCCCCNC(=O)[C@@H]1C[C@@H]2C(=O)N[C@@H](CCCCN)C(=O)N2[C@@H]1c1ccc(O)cc1,1.31,-0.31,0.642,-0.301,0.0301,-0.172,0.12,-0.0087,1.66,-1.03,-1.58,1.7 (inactive),-0.0431,-0.0386,0.782,1.68,1.18,0.762,0.667,0.0619
COCCOC(=O)N1C(=O)[C@@]2(c3cc(C#CC4(O)CCCCCC4)ccc31)[C@H](C(=O)Nc1nc3ccccc3s1)[C@H]1C(=O)O[C@H](c3ccccc3)[C@H](c3ccccc3)N1[C@@H]2c1ccc(O)cc1,1.37,-0.895,1,1.29,0.102,-0.18,-0.0849,-0.188,0.286,1.1,0.25,0.56 (inactive),0.188,-0.088,0.303,1.59,0.713,1.3,0.626,1.18
COC(=O)C(CC#Cc1ccc2c(c1)[C@]1(C(=O)N2)[C@H](c2ccc(O)cc2)N2[C@H](c3ccccc3)[C@H](c3ccccc3)OC(=O)[C@H]2[C@@H]1C(=O)NC[C@H](O)c1ccccc1)C(=O)OC,0.829,-1.04,0.337,0.175,-0.102,-0.0606,-0.0709,0.0169,1.24,0.624,0.0841,0.564 (inactive),0.0948,-0.0956,0.553,1.22,1.2,1.24,0.294,0.517
O=C1N(CCS(=O)(=O)c2ccccc2)c2ccccc2[C@H]2OC(c3ccc(OCCCO)cc3)=N[C@@]12Cc1ccccc1,0.474,-0.733,0.949,1.27,0.517,0.0101,0.337,-0.0321,2.03,1.66,-0.154,1.47 (inactive),0.146,0.087,0.555,2.93,0.991,1.29,1.4,1.14
CCCC#C[Si](O[C@H](CC)c1cn([C@H](C)c2ccccc2)nn1)(C(C)C)C(C)C,0.691,-0.133,0.3,-0.155,-0.157,-0.124,0.275,0.341,1.54,0.709,0.468,0.381 (inactive),-0.112,-0.0317,0.26,0.47,-0.0249,0.702,0.169,0.488
COc1ccc(C#Cc2ccc3c(c2)[C@]2(C(=O)N3)[C@H](c3ccc(OCCO)cc3)N3[C@H](c4ccccc4)[C@H](c4ccccc4)OC(=O)[C@H]3[C@@H]2C(=O)NC[C@H](O)c2ccccc2)cc1,1.43,-2.21,0.428,1.12,-0.126,-0.0462,-0.0146,-0.157,0.64,1.87,0.615,-0.128 (inactive),0.779,-0.0531,0.496,1.71,0.117,1.3,0.152,1.02
CCCCC(CC)C(O)C1C=CC2C(=O)N(c3ccccc3)C(=O)C2N1Nc1ccccc1F (stereo not given),1.41,-0.508,-0.285,0.0117,-0.264,0.0768,0.341,1.1,0.928,-0.176,0.468,-0.243 (inactive),0.225,-0.153,0.749,2.75,0.51,1.12,-0.904,0.0845
CCOC(=O)C[C@H]1[C@H](OC(=O)c2ccccc2-c2ccccc2)[C@@H](NC(=O)c2ccc3ccccc3c2)c2cc(OCCCO)ccc2N1C(=O)c1ccccc1,0.461,-1.27,0.596,-0.09,-0.332,-0.0981,-0.291,0.0043,0.228,0.789,0.5,-0.0287 (inactive),0.138,-0.206,0.355,0.462,-0.0843,0.735,0.578,0.215
[N-]=[N+]=Nc1ccccc1C[C@]1(C(=O)NCCN2CCOCC2)COC(c2ccc(OCCCO)cc2)=N1,1.4,-1.92,0.795,0.76,-0.553,-0.349,-0.221,0.624,0.101,0.536,0.18,-0.34 (inactive),-0.0745,0.0328,0.348,1.87,1.26,1.15,0.376,1.1
NC(=O)NCC#Cc1ccc2c(c1)[C@]1(C(=O)N2)[C@H](C(=O)N2CCN(c3ncccn3)CC2)[C@H]2C(=O)O[C@H](c3ccccc3)[C@H](c3ccccc3)N2[C@@H]1c1ccc(O)cc1,1.23,-0.437,0.728,0.313,-0.156,0.108,0.296,-0.524,0.498,0.677,0.151,0.953 (inactive),0.856,-0.0149,0.304,0.817,0.102,1.2,0.864,0.721
